{"source": "the supplement of paper PMC10382584", "about": "“Macrocyclization of linear molecules by deep learning to facilitate macrocyclic drug candidates discovery” (Nature Communications, 2023)"}
{"compound": "Cc1cnc(Nc2ccc(OCCN3CCCC3)cc2)nc1Nc1cccc(S(=O)(=O)NC(C)(C)C)c1 [Fedratinib]", "experiment": "percent of DMSO control binding (KINOMEscan); higher = weaker binding / less inhibition; extreme values may be limits of the assay", "conditions": "concentration: 100 nM", "units": {"percent of DMSO control binding": "%"}}
{"target": "LRRK2(G2019S) (UniProt Q5S007)", "percent of DMSO control binding": 76}
{"target": "PIP5K2C (UniProt Q8TBX8)", "percent of DMSO control binding": 100}
{"target": "TNNI3K (UniProt Q59H18)", "percent of DMSO control binding": 97}
{"target": "RSK1(Kin.Dom.2-C-terminal) (UniProt Q15418)", "sequence (Q15418 whole entry, looked up)": "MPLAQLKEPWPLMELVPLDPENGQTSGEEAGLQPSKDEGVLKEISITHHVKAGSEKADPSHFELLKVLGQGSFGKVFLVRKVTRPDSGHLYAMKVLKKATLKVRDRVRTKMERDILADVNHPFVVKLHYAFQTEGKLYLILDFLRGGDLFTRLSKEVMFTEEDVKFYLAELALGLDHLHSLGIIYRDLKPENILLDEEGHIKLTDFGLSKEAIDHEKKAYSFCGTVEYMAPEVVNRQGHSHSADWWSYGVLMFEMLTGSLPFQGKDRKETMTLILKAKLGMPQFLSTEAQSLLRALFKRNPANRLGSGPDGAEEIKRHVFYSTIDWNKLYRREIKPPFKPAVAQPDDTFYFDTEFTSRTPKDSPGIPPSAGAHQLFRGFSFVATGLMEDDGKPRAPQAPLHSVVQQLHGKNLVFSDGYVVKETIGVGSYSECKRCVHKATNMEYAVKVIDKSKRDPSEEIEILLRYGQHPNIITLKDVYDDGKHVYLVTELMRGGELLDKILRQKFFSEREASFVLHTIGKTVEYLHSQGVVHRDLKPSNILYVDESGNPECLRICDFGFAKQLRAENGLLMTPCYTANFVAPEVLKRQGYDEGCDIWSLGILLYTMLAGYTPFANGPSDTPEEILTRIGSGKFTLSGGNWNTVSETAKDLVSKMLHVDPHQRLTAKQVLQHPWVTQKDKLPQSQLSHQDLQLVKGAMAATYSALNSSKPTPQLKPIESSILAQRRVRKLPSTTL", "percent of DMSO control binding": 93}
{"target": "MKNK1 (UniProt Q9BUB5)", "percent of DMSO control binding": 88}
{"target": "CAMKK2 (UniProt Q96RR4)", "sequence (Q96RR4 whole entry, looked up)": "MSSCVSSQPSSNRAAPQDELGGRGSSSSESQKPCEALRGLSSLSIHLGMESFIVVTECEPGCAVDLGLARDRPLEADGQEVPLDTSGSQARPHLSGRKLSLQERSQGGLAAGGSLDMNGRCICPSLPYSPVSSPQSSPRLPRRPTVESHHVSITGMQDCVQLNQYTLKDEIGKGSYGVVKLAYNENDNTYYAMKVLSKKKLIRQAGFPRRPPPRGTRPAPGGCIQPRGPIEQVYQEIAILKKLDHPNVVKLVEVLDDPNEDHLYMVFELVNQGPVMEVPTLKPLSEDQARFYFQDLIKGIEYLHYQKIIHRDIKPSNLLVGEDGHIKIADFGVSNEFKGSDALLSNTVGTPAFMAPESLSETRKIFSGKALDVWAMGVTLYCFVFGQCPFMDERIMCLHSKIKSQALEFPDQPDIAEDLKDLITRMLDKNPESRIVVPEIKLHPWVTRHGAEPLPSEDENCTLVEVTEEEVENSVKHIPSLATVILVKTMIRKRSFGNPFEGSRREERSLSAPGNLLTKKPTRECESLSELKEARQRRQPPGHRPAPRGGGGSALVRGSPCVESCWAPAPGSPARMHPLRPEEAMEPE", "percent of DMSO control binding": 100}
{"target": "CDKL2 (UniProt Q92772)", "sequence (Q92772 whole entry)": "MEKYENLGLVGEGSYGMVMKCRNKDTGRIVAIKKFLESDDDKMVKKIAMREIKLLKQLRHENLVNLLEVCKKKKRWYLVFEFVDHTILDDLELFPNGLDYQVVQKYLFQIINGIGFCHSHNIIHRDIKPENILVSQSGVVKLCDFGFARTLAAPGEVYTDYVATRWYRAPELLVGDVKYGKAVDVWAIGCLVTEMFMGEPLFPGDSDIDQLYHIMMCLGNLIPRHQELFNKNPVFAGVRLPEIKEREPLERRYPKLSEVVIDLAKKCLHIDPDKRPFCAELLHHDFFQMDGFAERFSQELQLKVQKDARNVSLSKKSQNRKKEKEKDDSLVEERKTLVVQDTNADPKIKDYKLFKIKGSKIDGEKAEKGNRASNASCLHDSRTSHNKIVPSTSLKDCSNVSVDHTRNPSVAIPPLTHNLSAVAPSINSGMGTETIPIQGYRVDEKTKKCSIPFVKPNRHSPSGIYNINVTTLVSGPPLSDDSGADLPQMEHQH", "percent of DMSO control binding": 100}
{"target": "PFTK1 (UniProt O94921)", "sequence (O94921 whole entry)": "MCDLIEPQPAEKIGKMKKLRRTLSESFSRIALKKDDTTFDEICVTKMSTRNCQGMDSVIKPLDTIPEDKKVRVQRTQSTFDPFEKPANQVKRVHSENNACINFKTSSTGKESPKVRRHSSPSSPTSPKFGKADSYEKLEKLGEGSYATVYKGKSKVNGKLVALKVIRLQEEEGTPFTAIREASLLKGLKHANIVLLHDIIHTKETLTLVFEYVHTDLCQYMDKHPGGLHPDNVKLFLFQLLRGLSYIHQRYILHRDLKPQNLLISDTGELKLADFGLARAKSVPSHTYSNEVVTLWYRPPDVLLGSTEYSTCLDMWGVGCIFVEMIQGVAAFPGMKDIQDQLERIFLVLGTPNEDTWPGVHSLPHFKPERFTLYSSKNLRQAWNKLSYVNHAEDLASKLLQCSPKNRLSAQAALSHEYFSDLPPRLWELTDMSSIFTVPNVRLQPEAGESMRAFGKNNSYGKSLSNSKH", "percent of DMSO control binding": 100}
{"target": "AMPK-alpha2 (UniProt P54646)", "percent of DMSO control binding": 100}
{"target": "TYK2(JH1domain-catalytic) (UniProt P29597)", "percent of DMSO control binding": 8.8}
{"target": "DDR1 (UniProt Q08345)", "percent of DMSO control binding": 100}
{"target": "BMPR2 (UniProt Q13873)", "percent of DMSO control binding": 68}
{"target": "VRK2 (UniProt Q86Y07)", "sequence (Q86Y07 whole entry)": "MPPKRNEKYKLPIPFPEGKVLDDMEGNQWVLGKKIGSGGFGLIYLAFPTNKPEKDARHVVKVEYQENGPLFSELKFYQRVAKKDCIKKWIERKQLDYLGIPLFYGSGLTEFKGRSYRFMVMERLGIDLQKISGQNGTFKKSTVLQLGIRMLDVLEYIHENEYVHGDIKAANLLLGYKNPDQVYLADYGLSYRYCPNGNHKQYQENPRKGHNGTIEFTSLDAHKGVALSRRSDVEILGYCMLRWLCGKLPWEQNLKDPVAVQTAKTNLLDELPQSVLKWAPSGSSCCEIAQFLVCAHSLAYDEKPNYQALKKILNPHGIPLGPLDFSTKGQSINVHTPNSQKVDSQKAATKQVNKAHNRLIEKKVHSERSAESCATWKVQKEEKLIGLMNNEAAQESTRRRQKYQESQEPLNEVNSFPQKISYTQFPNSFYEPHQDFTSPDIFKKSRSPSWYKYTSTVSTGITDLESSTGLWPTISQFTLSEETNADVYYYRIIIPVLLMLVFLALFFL", "percent of DMSO control binding": 63}
{"target": "CTK (UniProt P42679)", "percent of DMSO control binding": 74}
{"target": "EGFR(S752-I759del) (UniProt P00533)", "percent of DMSO control binding": 88}
{"target": "EGFR(G719C) (UniProt P00533)", "percent of DMSO control binding": 100}
{"target": "PFPK5(P.falciparum)", "percent of DMSO control binding": 100}
{"target": "EGFR(T790M) (UniProt P00533)", "percent of DMSO control binding": 100}
{"target": "ALK(C1156Y) (UniProt Q9UM73)", "percent of DMSO control binding": 57}
{"target": "ZAK (UniProt Q9NYL2)", "percent of DMSO control binding": 81}
{"target": "PKNB(M.tuberculosis)", "percent of DMSO control binding": 61}
{"target": "PFTAIRE2 (UniProt Q96Q40)", "percent of DMSO control binding": 100}
{"target": "PAK4 (UniProt O96013)", "sequence (O96013 whole entry, looked up)": "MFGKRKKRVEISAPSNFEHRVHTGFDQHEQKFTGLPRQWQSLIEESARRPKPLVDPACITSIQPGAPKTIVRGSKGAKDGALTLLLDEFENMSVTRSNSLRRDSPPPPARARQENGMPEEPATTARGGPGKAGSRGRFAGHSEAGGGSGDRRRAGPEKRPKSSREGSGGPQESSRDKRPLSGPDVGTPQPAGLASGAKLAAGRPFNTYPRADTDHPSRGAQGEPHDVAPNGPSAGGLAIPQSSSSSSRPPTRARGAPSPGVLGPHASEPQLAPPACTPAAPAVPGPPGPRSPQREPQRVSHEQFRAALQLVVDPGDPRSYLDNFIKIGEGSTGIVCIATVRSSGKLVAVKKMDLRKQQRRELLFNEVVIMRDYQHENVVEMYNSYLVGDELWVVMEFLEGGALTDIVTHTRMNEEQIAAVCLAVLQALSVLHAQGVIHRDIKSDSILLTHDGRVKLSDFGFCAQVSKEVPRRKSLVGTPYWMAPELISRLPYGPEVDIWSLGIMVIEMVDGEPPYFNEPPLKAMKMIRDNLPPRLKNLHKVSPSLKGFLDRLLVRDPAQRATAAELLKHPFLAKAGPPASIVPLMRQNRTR", "percent of DMSO control binding": 100}
{"target": "RSK4(Kin.Dom.1-N-terminal)", "percent of DMSO control binding": 70}
{"target": "PRKCH", "percent of DMSO control binding": 100}
{"target": "PIKFYVE (UniProt Q9Y2I7)", "percent of DMSO control binding": 83}
{"target": "EGFR(E746-A750del) (UniProt P00533)", "percent of DMSO control binding": 99}
{"target": "SYK (UniProt P43405)", "percent of DMSO control binding": 100}
{"target": "RSK3(Kin.Dom.1-N-terminal)", "percent of DMSO control binding": 100}
{"target": "RPS6KA5(Kin.Dom.1-N-terminal) (UniProt O75582)", "sequence (O75582 whole entry, looked up)": "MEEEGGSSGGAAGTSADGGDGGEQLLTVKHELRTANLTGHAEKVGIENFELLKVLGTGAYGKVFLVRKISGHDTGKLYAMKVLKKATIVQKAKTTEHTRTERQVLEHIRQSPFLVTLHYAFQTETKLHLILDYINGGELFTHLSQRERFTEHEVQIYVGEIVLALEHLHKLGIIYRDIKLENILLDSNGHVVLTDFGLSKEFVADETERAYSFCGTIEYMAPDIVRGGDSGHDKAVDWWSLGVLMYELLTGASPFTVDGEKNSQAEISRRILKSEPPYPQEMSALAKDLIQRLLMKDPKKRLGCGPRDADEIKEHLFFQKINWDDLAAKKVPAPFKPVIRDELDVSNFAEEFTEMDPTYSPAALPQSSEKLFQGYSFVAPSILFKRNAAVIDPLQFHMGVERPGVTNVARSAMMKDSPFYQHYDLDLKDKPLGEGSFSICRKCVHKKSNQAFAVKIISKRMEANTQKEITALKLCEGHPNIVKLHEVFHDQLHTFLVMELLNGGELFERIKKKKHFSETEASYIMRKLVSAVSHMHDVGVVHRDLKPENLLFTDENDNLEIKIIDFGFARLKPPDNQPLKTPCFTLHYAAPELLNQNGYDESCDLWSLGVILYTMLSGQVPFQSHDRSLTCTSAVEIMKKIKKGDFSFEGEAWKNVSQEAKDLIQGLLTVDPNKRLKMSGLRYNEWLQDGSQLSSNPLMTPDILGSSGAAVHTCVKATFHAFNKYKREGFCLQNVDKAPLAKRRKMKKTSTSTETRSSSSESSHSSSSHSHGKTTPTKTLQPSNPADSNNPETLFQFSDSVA", "percent of DMSO control binding": 100}
{"target": "CDK4-cyclinD3 (UniProt P11802)", "percent of DMSO control binding": 90}
{"target": "PRKCQ (UniProt Q04759)", "sequence (Q04759 whole entry, looked up)": "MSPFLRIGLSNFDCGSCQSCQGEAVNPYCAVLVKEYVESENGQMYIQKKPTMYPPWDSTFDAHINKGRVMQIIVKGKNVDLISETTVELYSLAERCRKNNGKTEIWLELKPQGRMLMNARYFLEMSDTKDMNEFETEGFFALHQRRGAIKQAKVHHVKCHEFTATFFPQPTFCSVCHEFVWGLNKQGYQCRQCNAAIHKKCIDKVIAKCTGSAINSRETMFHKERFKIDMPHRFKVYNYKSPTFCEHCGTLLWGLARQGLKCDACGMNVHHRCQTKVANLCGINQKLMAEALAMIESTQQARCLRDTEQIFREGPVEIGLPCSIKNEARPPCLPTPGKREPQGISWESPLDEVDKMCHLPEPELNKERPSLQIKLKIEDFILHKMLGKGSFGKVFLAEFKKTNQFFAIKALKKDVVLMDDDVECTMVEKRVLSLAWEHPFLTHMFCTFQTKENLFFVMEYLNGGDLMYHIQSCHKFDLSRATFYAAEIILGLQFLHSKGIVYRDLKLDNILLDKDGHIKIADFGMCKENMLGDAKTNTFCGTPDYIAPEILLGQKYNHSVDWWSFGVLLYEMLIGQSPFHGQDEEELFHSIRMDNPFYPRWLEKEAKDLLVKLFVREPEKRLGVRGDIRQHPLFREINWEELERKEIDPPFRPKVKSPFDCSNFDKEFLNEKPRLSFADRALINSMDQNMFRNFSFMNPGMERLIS", "percent of DMSO control binding": 100}
{"target": "EGFR(G719S) (UniProt P00533)", "percent of DMSO control binding": 99}
{"target": "RAF1 (UniProt P04049)", "percent of DMSO control binding": 85}
{"target": "RPS6KA4(Kin.Dom.1-N-terminal) (UniProt O75676)", "percent of DMSO control binding": 100}
{"target": "ERBB2 (UniProt P04626)", "percent of DMSO control binding": 73}
{"target": "EPHA1 (UniProt P21709)", "percent of DMSO control binding": 60}
